Experimental data: PubChem BioAssay (EPA / NIEHS)
Records with an inconclusive call do not appear. Active and inactive are the calls of the source. Rule for the calls, unless noted: active = hit-call score of the fitted dose curve at least 0.9, where 1 is the maximum; inconclusive = response in the unintended direction; inactive = score below 0.9.

Columns and labels:
[1] = target: Thyroid hormone receptor alpha (Rattus norvegicus) + Thyroid hormone receptor beta (Rattus norvegicus) (UniProt P18113+P63059); assay: TOX21_TR_LUC_GH3_Antagonist_Followup: Tox21 GH3 Thyroid Hormone Receptor Antagonism Luciferase Follow-Up Assay (AID 2283942)
Method in brief: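 Rat pituitary GH3 cells with a TRα/TRβ-driven luciferase reporter, 5 h attachment, then 15 concentrations (92 uM to 5nM final) plus 1.0 nM T3 agonist, 24 h at 37C/5% CO2. ONE-Glo luminescence; signal change fitted against DMSO baseline.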

[2] = target: THRA (gene 7067) (UniProt P10827); assay: TOX21_TRA_COA_Antagonist_Followup_ratio: Tox21 Thyroid Hormone Receptor alpha Antagonism through Coactivator Recruitment Follow-Up Assay, Ratio (AID 2283953)
Sequence of THRA (gene 7067) (P10827 whole entry, looked up, the tested form may be a part): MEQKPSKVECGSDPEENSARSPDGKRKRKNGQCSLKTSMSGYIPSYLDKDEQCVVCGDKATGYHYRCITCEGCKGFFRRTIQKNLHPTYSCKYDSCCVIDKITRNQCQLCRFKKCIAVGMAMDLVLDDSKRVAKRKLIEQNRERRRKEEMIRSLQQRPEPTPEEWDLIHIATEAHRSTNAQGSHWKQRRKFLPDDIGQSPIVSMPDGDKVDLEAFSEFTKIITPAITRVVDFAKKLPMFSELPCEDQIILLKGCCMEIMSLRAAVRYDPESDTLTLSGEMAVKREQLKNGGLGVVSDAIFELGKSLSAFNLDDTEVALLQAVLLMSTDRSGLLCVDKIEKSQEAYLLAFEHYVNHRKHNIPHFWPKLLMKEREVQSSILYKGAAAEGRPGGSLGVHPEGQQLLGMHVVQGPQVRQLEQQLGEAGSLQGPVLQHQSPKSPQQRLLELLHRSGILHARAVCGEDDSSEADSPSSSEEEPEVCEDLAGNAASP
Method in brief: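 520:495 nm emission ratio (excitation 340 nm) reports fluorescein-SRC-2 peptide recruitment to GST-TRα LBD by TR-FRET with Tb anti-GST antibody. Values were normalized to DMSO (0%) and T3 control wells (100%); loss of signal indicated antagonism.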

[3] = TOX21_TRB_BLA_Antagonist_Followup_viability: Viability Assessment in the Tox21 Thyroid Hormone Receptor beta Antagonism Beta-lactamase (BLA) Follow-Up Assay (AID 2283961)
Method in brief: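 Cytotoxicity is measured in parallel with the antagonist-mode TRβ beta-lactamase screen, using ATP-coupled luciferase luminescence. Engineered HEK293T cells are treated for 18 h with 11-point compound series in triplicate.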

[4] = target: THRB (gene 7068) (UniProt P10828); assay: TOX21_TRB_COA_Antagonist_Followup_ratio: Tox21 Thyroid Hormone Receptor beta Antagonism through Coactivator Recruitment Follow-Up Assay, Ratio (AID 2283967)
Sequence of THRB (gene 7068) (P10828 whole entry, looked up, the tested form may be a part): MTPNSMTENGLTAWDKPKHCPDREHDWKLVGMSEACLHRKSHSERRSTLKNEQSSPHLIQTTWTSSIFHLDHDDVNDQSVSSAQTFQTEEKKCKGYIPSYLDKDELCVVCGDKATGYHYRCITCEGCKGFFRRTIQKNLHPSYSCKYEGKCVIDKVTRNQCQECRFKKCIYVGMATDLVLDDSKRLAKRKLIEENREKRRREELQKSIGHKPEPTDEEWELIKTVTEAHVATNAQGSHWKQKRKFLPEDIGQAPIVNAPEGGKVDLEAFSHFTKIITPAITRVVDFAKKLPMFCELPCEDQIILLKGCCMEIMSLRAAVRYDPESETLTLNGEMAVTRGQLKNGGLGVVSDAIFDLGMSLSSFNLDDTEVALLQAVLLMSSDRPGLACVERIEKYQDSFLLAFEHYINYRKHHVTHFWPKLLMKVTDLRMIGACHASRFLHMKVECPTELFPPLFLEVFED
Method in brief: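 Cell-free TR-FRET coactivator recruitment with GST-tagged TRβ LBD (5.0 nM) and fluorescein-labeled SRC-2 peptide (200 nM) detected by terbium anti-GST antibody (2 nM). The 520:495 nm emission ratio was normalized to DMSO (0%) and T3 (100%).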

[5] = target: Retinoic acid receptor RXR-alpha (Homo sapiens) (UniProt P19793); assay: TOX21_TR_RXR_BLA_Antagonist_Followup_ratio: Tox21 Thyroid Hormone Receptor beta Retinoid X Receptor alpha (RXRa) Antagonism Beta-lactamase (BLA) Follow-Up Assay, Ratio (AID 2283972)
Sequence of Retinoic acid receptor RXR-alpha (Homo sapiens) (P19793 whole entry, looked up, the tested form may be a part): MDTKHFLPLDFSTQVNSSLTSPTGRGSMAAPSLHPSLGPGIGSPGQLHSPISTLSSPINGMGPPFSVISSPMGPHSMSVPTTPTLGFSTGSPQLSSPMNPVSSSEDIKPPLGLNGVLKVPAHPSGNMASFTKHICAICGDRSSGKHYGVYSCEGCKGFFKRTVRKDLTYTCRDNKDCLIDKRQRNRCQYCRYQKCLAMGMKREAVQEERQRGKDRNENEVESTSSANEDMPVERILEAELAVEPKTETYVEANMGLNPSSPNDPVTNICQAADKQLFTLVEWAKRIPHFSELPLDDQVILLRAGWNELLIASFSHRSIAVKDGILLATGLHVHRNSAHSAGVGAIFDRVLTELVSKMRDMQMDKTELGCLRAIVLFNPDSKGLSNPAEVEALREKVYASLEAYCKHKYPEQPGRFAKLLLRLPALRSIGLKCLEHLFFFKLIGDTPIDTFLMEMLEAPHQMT
Method in brief: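 Antagonist mode used GAL4 UAS-driven beta-lactamase in HEK293T cells expressing RXRa, treated for 16 h with compound concentration series. Activity was taken from the blue/green (460:530 nm) ratio of cleaved to uncleaved substrate.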

[6] = TOX21_TR_RXR_BLA_Antagonist_Followup_viability: Viability Assessment in the Tox21 Thyroid Hormone Receptor beta Retinoid X Receptor alpha (RXRa) Antagonism Beta-lactamase (BLA) Follow-Up Assay (AID 2283979)
Method in brief: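 RXRa-UAS-bla HEK293T cells seeded 2,500/well in phenol red-free DMEM with 2% charcoal-stripped FBS, attached 5 h, then exposed to compounds at 11 concentrations in triplicate for 16 h at 37C/5% CO2. Viability read by CellTiter-Glo ATP luminescence; bidirectional fit versus DMSO.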

[7] = target: THRB (gene 7068) (UniProt P10828); assay: TOX21_TRB_BLA_Antagonist_Followup_ratio: Tox21 Thyroid Hormone Receptor beta Antagonism Beta-lactamase (BLA) Follow-Up Assay, Ratio (AID 2283958)
Method in brief: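 HEK293T TRb-bla (GAL4 DBD + hTRβ LBD), 2% cs-FBS phenol red-free DMEM, 5 h attach; cpds 11-pt triplicate, 18 h 37C; CCF4-AM 2 h RT; 460/530 ratio vs DMSO; CellTiter-Glo viability same wells.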

[8] = target: THRA (gene 7067) (UniProt P10827); assay: TOX21_TRA_COA_Agonist_Followup_ratio: Tox21 Thyroid Hormone Receptor alpha Agonism through Coactivator Recruitment Follow-Up Assay, Ratio (AID 2283948; active = hit-call score of the fitted dose curve at least 0.9, where 1 is the maximum; inactive = score below 0.9)
Method in brief: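 First, compound was incubated with 2.5 nM GST-TRα LBD in 0.10% BSA. Next, 200 nM fluorescein-SRC-2 and 2 nM Tb-anti-GST antibody were added. Finally, the 520:495 nm ratio was normalized to DMSO and T3 controls.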

[9] = target: THRB (gene 7068) (UniProt P10828); assay: TOX21_TRB_BLA_Agonist_Followup_ratio: Tox21 Thyroid Hormone Receptor beta Agonism Beta-lactamase (BLA) Follow-Up Assay, Ratio (AID 2283954)
Method in brief: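 Human TRβ LBD–GAL4 DBD fusion in GeneBLAzer UAS-bla HEK293T cells; 11 concentrations in triplicate, 18 h at 37°C/5% CO2, T3 as agonist control. CCF4-AM substrate 2 h at room temperature; 460:530 nm ratio fitted for gain of signal versus DMSO.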

[10] = TOX21_TRB_BLA_Agonist_Followup_viability: Viability Assessment in the Tox21 Thyroid Hormone Receptor beta Agonism Beta-lactamase (BLA) Follow-Up Assay (AID 2283956)
Method in brief: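 TRb-bla HEK293T cells (GAL4-DBD/human TRb LBD) in 2% charcoal-stripped FBS medium were exposed 18 h at 37C to 11 concentrations in triplicate. CellTiter-Glo ATP luminescence was read after 30 min at room temperature, with bidirectional fitting against DMSO.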

[11] = target: THRB (gene 7068) (UniProt P10828); assay: TOX21_TRB_COA_Agonist_Followup_ratio: Tox21 Thyroid Hormone Receptor beta Agonism through Coactivator Recruitment Follow-Up Assay, Ratio (AID 2283963; active = hit-call score of the fitted dose curve at least 0.9, where 1 is the maximum; inactive = score below 0.9)
Method in brief: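 GST-TRb LBD 5.0 nM + 0.10% BSA + cpd; add fluorescein-SRC-2 200 nM / Tb anti-GST Ab 2 nM; TR-FRET ex 340, em 520:495; norm DMSO 0%, T3 100%.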

[12] = target: Retinoic acid receptor RXR-alpha (Homo sapiens) (UniProt P19793); assay: TOX21_TR_RXR_BLA_Agonist_Followup_ratio: Tox21 Thyroid Hormone Receptor beta Retinoid X Receptor alpha (RXRa) Agonism Beta-lactamase (BLA) Follow-Up Assay, Ratio (AID 2283968)
Method in brief: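 HEK293T RXRa-bla, qHTS; cpd 11-pt conc. in triplicate, 16 h 37C/5% CO2; CCF4-AM 2 h RT; ratio 460:530 nm; agonist direction vs DMSO; 9-cis retinoic acid as positive control.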

[13] = TOX21_TR_RXR_BLA_Agonist_Followup_viability: Viability Assessment in the Tox21 Thyroid Hormone Receptor beta Retinoid X Receptor alpha (RXRa) Agonism Beta-lactamase (BLA) Follow-Up Assay (AID 2283970)
Method in brief: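 Cells: HEK293T RXRa-UAS-bla, 2,500/well; medium phenol red-free DMEM + 2% charcoal-stripped FBS; 16h, 37C/5% CO2; qHTS concentration series. Read: CellTiter-Glo luminescence (ATP); bidirectional fit, DMSO = baseline.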

[14] = CCTE_Harrill_HTTr_Viability_DMEM_6hr: (Pilot) CCTE's 6-hour Cell Viability Assessment for the High-Throughput Transcriptomics (HTTr) Platform, in MCF-7 cells cultured in DMEM + 10% fetal bovine serum, Harrill Lab (AID 2283973; active = hit-call score of the fitted dose curve at least 0.9, where 1 is the maximum; inactive = score below 0.9)
Method in brief: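 MCF-7 cells in DMEM + 10% FBS, eight-point dilution series, 6 h exposure. Membrane integrity by propidium iodide exclusion with high-content imaging; bidirectional fit versus DMSO.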

[15] = CCTE_Harrill_HTTr_Viability_DMEM_12hr: (Pilot) CCTE's 12-hour Cell Viability Assessment for the High-Throughput Transcriptomics (HTTr) Platform, in MCF-7 cells cultured in DMEM + 10% fetal bovine serum, Harrill Lab (AID 2283974; active = hit-call score of the fitted dose curve at least 0.9, where 1 is the maximum; inactive = score below 0.9)
Method in brief: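 MCF-7 cells in DMEM + 10% FBS exposed 12 h to an eight-point dilution series; membrane integrity scored by propidium iodide exclusion with high-content imaging, bidirectional fitting versus DMSO.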

[16] = CCTE_Harrill_HTTr_Viability_DMEM_24hr: (Pilot) CCTE's 24-hour Cell Viability Assessment for the High-Throughput Transcriptomics (HTTr) Platform, in MCF-7 cells cultured in DMEM + 10% fetal bovine serum, Harrill Lab (AID 2283975; active = hit-call score of the fitted dose curve at least 0.9, where 1 is the maximum; inactive = score below 0.9)
Method in brief: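 MCF-7 cells in DMEM with 10% FBS exposed for 24 hours to an eight-point dilution series. Membrane integrity by propidium iodide exclusion with high content imaging; bidirectional fit against DMSO.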

[17] = CCTE_Harrill_HTTr_Viability_PRF_DMEM_6hr: (Pilot) CCTE's 6-hour Cell Viability Assessment for the High-Throughput Transcriptomics (HTTr) Platform, in MCF-7 cells cultured phenol red-free DMEM + 10% charcoal-stripped fetal bovine serum, Harrill Lab (AID 2283976; active = hit-call score of the fitted dose curve at least 0.9, where 1 is the maximum; inactive = score below 0.9)
Method in brief: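 MCF-7 cells in phenol red-free DMEM with 10% charcoal-stripped FBS exposed 6 hours to an eight-point dilution series. Propidium iodide exclusion imaged; curves fitted bidirectionally against DMSO.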

[18] = CCTE_Harrill_HTTr_Viability_PRF_DMEM_12hr: (Pilot) CCTE's 12-hour Cell Viability Assessment for the High-Throughput Transcriptomics (HTTr) Platform, in MCF-7 cells cultured in phenol red-free DMEM + 10% charcoal-stripped fetal bovine serum, Harrill Lab (AID 2283977; active = hit-call score of the fitted dose curve at least 0.9, where 1 is the maximum; inactive = score below 0.9)
Method in brief: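 MCF-7 cells in phenol red-free DMEM with 10% charcoal-stripped FBS exposed 12 hours to an eight-point dilution series. Viability assessed by high-content imaging of propidium iodide exclusion; bidirectional fit versus DMSO.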

[19] = CCTE_Harrill_HTTr_Viability_PRF_DMEM_24hr: (Pilot) CCTE's 24-hour Cell Viability Assessment for the High-Throughput Transcriptomics (HTTr) Platform, in MCF-7 cells cultured in phenol red-free DMEM + 10% charcoal-stripped fetal bovine serum, Harrill Lab (AID 2283980; active = hit-call score of the fitted dose curve at least 0.9, where 1 is the maximum; inactive = score below 0.9)
Method in brief: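 MCF-7 cells in phenol red-free DMEM with 10% charcoal-stripped FBS, eight-point dilution series, 24 h exposure. Membrane integrity by propidium iodide exclusion with high content imaging; bidirectional fit vs DMSO.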

Measured: AC50

COC(=O)Nc1nc2ccccc2[nH]1
inactive: [1] | [2] | [3] | [4] | [5] | [6]

CN(C)c1ccc(C(=O)c2ccc(N(C)C)cc2)cc1
inactive: [1] | [3] | [4] | [5] | [6]
active: [7] 2660 nM

Cc1ccc(N)cc1
inactive: [8] | [9] | [10] | [11] | [12] | [13]

Clc1ccc(Cl)c(Cl)c1
inactive: [8] | [9] | [10] | [11] | [12] | [13]

CS(=O)(=O)NC(=O)c1cc(Oc2ccc(C(F)(F)F)cc2Cl)ccc1[N+](=O)[O-]
inactive: [14] | [15] | [16] | [17] | [18] | [19]
